{
  "source": "PubChem BioAssay (NCATS)",
  "note": "Inconclusive results are not listed. The source made the active and inactive calls. The call rests on the fitted dose curve; tested in HEK293 reporter line. On the % scale 0 is the no-effect control and ±100 the full control effect; potency means the concentration at half of the fitted maximal effect.",
  "data": [
    {"assay": "qHTS for Inhibitors of the Functional Ribonucleoprotein Complex (vRNP) of Lassa (LASV) Arenavirus: LASV Primary Screen - GLuc reporter signal (AID 1347082); further: nearly all actives have a fitted effect of over 60% in size", "conditions": "LASV minigenome vRNP, Gaussia luciferase reporter; series mostly up to 57.5 µM; activity change, negative = inhibition: at the top concentration", "values": [
      {"smiles": "N=C1N=C(N)c2cc3ccccc3cc21", "activity change, negative = inhibition": "-27.5% [at 115 µM] (inactive)"},
      {"smiles": "CCN1CCN(c2cc3c(cc2F)c(=O)c(C(=O)O)cn3C2CC2)CC1", "activity change, negative = inhibition": "5.63% (inactive)"},
      {"smiles": "COc1cc(Nc2ncc(F)c(Nc3ccc4c(n3)NC(=O)C(C)(C)O4)n2)cc(OC)c1OC", "activity change, negative = inhibition": "22.9% (inactive)"},
      {"smiles": "C=C1C(=CC=C2CCC[C@]3(C)[C@@H]([C@H](C)C=C[C@H](C)C(C)C)CC[C@@H]23)C[C@@H](O)C[C@@H]1O", "activity change, negative = inhibition": "15.2% (inactive)"},
      {"smiles": "O=C(O)Cc1ccccc1Oc1ccc(Cl)cc1Cl", "activity change, negative = inhibition": "8.82% (inactive)"},
      {"smiles": "C1Cc2[nH]nc(-c3nn[nH]n3)c2C1", "activity change, negative = inhibition": "2.73% (inactive)"},
      {"smiles": "Cc1cc(-c2ccccc2)nnc1NCCN1CCOCC1", "activity change, negative = inhibition": "10% (inactive)"},
      {"smiles": "O=c1[nH]c(-c2ccc(C(F)(F)F)cc2)nc2c1CSCC2", "activity change, negative = inhibition": "-2.37% (inactive)"},
      {"smiles": "O=c1[nH]nc(Sc2ncc([N+](=O)[O-])s2)n1-c1ccc2c(c1)OCCO2", "activity change, negative = inhibition": "-26.3% (inactive)"},
      {"smiles": "O=S(c1cc(Cl)cc(Cl)c1O)c1cc(Cl)cc(Cl)c1O", "activity change, negative = inhibition": "1.28% (inactive)"},
      {"smiles": "CC[C@@H]1C(=O)N(C)c2cnc(Nc3ccc(C(=O)NC4CCN(C)CC4)cc3OC)nc2N1C1CCCC1", "Potency": "76.9 nM (active)"},
      {"smiles": "CC1=C[C@@H]2[C@@H]([C@@H](O)C[C@@]3(C)[C@H]2C[C@@H](C)[C@]3(O)C(=O)CO)[C@@]2(C)Cc3cnn(-c4ccccc4)c3C=C12", "activity change, negative = inhibition": "-1.39% (inactive)"},
      {"smiles": "Nc1nnnn1-c1ccccc1", "activity change, negative = inhibition": "-10.2% (inactive)"},
      {"smiles": "[O-][n+]1cccc(CO)c1", "activity change, negative = inhibition": "17.3% (inactive)"},
      {"smiles": "Cc1ccnc(NS(=O)(=O)c2ccc(NC(=O)Nc3ccc(S(=O)(=O)Nc4nccc(C)n4)cc3)cc2)n1", "activity change, negative = inhibition": "-3.56% (inactive)"},
      {"smiles": "C[N+]1(C)C2CC(OC(=O)[C@H](CO)c3ccccc3)CC1C1OC12", "note": "(some centres undefined)", "Potency": "inactive"},
      {"smiles": "Cc1cnc(-c2cnc(NCCNc3ccc(C#N)cn3)nc2-c2ccc(Cl)cc2Cl)[nH]1", "activity change, negative = inhibition": "-28.5% (inactive)"},
      {"smiles": "Cc1cccc(-c2[nH]c(C(C)(C)C)nc2-c2ccc3nccnc3c2)n1", "Potency": "9680 nM (active)"},
      {"smiles": "Clc1ccc(-c2nc3sccn3c2C=NOCc2ccc(Cl)c(Cl)c2)cc1", "activity change, negative = inhibition": "-18.2% (inactive)"},
      {"smiles": "CC(=O)NC(C)c1ccc(Oc2ccc(OC(C)C)cc2)cc1", "note": "(centres undefined)", "activity change, negative = inhibition": "-0.0297% (inactive)"},
      {"smiles": "Cc1cc([C@@H](C)Nc2ccccc2C(=O)O)c2nc(N3CCOCC3)cc(=O)n2c1", "Potency": "39500 nM (active)"},
      {"smiles": "CC(NCc1ccc2c(c1)nc(NC(=O)c1ccc(-c3cn[nH]c3)s1)n2CC(C)(C)O)C(C)(C)C", "note": "(centres undefined)", "Potency": "1930 nM (active)"},
      {"smiles": "Brc1ccccc1-c1ccccc1", "activity change, negative = inhibition": "11.7% [at 115 µM] (inactive)"},
      {"smiles": "NC(=O)c1ccc(N(C(N)=O)c2c(F)cccc2F)nc1-c1ccc(F)cc1F", "activity change, negative = inhibition": "-30.7% (inactive)"},
      {"smiles": "CC[C@H](CO)Nc1nc(NCc2ccccc2)c2ncn(C(C)C)c2n1", "activity change, negative = inhibition": "-22.4% (inactive)"},
      {"smiles": "CCOC(=O)C(C)Oc1cccc2c(=O)n(CC(=O)Nc3ccc4c(c3)OCCO4)ccc12", "note": "(centres undefined)", "Potency": "inactive"},
      {"smiles": "CC(C[N+](C)(C)C)OC(N)=O", "note": "(centres undefined)", "Potency": "inactive"},
      {"smiles": "CN(C(=O)C(Cl)Cl)c1ccc(OC(=O)c2ccco2)cc1", "activity change, negative = inhibition": "-23.4% (inactive)"},
      {"smiles": "COCCNCCCn1c(C(=O)CF)c(-c2ccc(C)cc2)c2c(N)ncnc21", "activity change, negative = inhibition": "-9.48% (inactive)"},
      {"smiles": "CCCN(CCC)c1c([N+](=O)[O-])cc(S(N)(=O)=O)cc1[N+](=O)[O-]", "activity change, negative = inhibition": "-9.57% [at 115 µM] (inactive)"},
      {"smiles": "NCCO", "activity change, negative = inhibition": "-17.8% [at 115 µM] (inactive)"},
      {"smiles": "CCCCCCCCOc1ccc(C(=O)c2ccccc2)c(O)c1", "activity change, negative = inhibition": "-0.043% (inactive)"},
      {"smiles": "COc1ccc(CCN2CCN(CCCc3ccccc3)CC2)cc1OC", "activity change, negative = inhibition": "4.09% (inactive)"},
      {"smiles": "CCC(=C(c1ccccc1)c1ccc(OCCN(C)C)cc1)c1ccccc1", "activity change, negative = inhibition": "-5.86% (inactive)"},
      {"smiles": "COc1cc(OC2CCN(C)CC2)ccc1Nc1ncc2c(n1)n(C1CCCC1)c(=O)n2C", "activity change, negative = inhibition": "-21.4% (inactive)"},
      {"smiles": "CCCCC(CC)COC(=O)/C=C/c1ccc(OC)cc1", "note": "(centres undefined)", "activity change, negative = inhibition": "-6.63% (inactive)"},
      {"smiles": "COCCn1c2c([n+](Cc3cnccn3)c1C)C(=O)c1ccccc1C2=O", "Potency": "109 nM (active)"},
      {"smiles": "C=CC(=O)Nc1cc2c(Nc3ccc(F)c(Cl)c3)ncnc2cc1C#CC(C)(C)N1CCN(C)CC1", "activity change, negative = inhibition": "1.59% (inactive)"},
      {"smiles": "CN(C)CCCN=c1c2ccccc2n(C)c2[nH]c(=O)n(C)c(=O)c12", "activity change, negative = inhibition": "-64.8% (inactive)"}
    ]}
  ]
}
